Screening results: PubChem BioAssay, The Scripps Research Institute Molecular Screening Center
ASK1 primary: inhibitors of human ASK1 kinase. Q99683. AlphaScreen MKK6 phosphorylation by ASK1, luminescence. inhibition, % at 7.44 µM. 22,000 tested, 0.99% active. AID 1159602; in the data active means inhibition above about 35%;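 further: 0% = median of compound wells and 100% = no enzyme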
ULK1 inh: inhibitors of human ULK1 kinase | O75385 | AID 1259251 | AlphaScreen Atg13 phosphorylation by ULK1, luminescence | inhibition, % at 5.96 µM | 30,000 tested, 1.9% active; in the data active means inhibition above about 43%;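 further: 0% = median of compound wells and 100% = no enzyme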
Target sequence (O75385 whole entry, looked up): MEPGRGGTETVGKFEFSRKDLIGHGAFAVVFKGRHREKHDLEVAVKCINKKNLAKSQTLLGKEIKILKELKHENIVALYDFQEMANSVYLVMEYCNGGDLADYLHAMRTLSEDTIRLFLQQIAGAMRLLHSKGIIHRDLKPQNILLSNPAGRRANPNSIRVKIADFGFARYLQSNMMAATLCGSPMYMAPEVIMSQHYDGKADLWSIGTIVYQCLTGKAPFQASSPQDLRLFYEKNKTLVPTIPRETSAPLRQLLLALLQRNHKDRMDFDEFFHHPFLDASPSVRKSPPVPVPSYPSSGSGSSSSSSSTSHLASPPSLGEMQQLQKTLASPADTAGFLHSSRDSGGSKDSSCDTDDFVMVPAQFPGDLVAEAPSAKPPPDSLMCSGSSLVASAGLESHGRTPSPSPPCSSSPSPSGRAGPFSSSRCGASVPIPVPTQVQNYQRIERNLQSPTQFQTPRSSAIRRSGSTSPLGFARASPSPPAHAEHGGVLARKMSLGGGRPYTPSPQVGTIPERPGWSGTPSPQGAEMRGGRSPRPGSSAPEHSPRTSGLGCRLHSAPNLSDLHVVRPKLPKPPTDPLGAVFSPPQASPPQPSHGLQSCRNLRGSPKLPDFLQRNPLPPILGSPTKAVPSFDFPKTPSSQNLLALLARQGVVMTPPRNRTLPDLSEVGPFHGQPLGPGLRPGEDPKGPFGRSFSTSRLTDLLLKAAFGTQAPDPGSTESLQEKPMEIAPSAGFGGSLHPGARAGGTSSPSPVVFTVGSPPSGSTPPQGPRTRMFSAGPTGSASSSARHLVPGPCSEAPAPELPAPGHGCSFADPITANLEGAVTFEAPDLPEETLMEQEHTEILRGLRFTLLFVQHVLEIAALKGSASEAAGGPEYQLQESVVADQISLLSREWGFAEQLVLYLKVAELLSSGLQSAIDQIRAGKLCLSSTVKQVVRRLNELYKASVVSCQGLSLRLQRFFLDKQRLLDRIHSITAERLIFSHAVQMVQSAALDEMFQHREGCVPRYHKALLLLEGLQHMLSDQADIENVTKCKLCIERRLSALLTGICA
Active calls of the source: *; x = no result shown. This is a sample that favours compounds with a hit; in the whole collection about 2.5% have one here.

SMILES	ASK1 primary	ULK1 inh
CCOc1ccc(-n2c(SCC(=O)NC(C)(C)C)nnc2-c2cccnc2)cc1	x	5.7
CC(C)n1cnc2c(Nc3ccc(N4CCOCC4)cc3)nc(-c3ccc(C(=O)N4CCN(C)CC4)cc3)nc21	7.5	10.6
COc1cc(Nc2nc(Nc3ccccc3)c3[nH]cnc3n2)cc(OC)c1OC	-9.7	65.0*
OCC1CCCN1c1nc(Nc2ccc(N3CCOCC3)cc2)c2ncn(-c3ccccc3)c2n1 (stereo unspecified)	-37.3	61.2*
C=CCN1CCN(c2c(C)ccc3sc(-c4ccc(Br)o4)nc23)CC1	-7.8	2.3
CNC(=O)c1ccccc1Nc1cc(Nc2ccc3c(c2)CC(=O)N3)ncc1C(F)(F)F	0.0	73.2*
Cc1ncn(-c2ccc(Nc3ncc4cccc(-c5ccn(C)n5)c4n3)cc2)n1	-74.2	88.6*
CC(C)n1c(Nc2ccc(N3CCOCC3)cc2)nc2c(NCc3cccc(C(F)(F)F)c3)ncnc21	9.0	-54.4
Cc1cncc2c(S(=O)(=O)N3CCCN(C(=O)CN)C[C@@H]3C)cccc12	4.0	7.4
CCCNc1nccc(-c2c(-c3ccc(F)cc3)nc3n2[C@@H](CO)[C@@H](C)C3)n1	-10.0	1.7
CC(C)n1cnc2c(Nc3ccc4c(c3)OCO4)nc(NC3CCC(O)CC3)nc21 (stereo unspecified)	10.4	35.4
CCCOc1ccc(C(C2=C(O)CC(C)(C)CC2O)C2C(=O)CC(C)(C)CC2=O)cc1 (stereo unspecified)	x	0.5
Cc1cc(NCc2ccccc2)nc(-c2c(C)nn(C)c2C)n1	-6.2	-11.5
CC(C)n1cnc2c(Nc3ccccc3)nc(Nc3ccc(-n4ccnc4)cc3)nc21	0.1	56.0*
CC(C)n1cnc2c(NCCOc3ccccc3)nc(Nc3ccc(-n4ccnc4)cc3)nc21	27.0	-2.4
O=C(Nc1ccc(Oc2ccccc2)cc1)c1cc(N2CCc3ccccc3C2)nc2ccccc12	-16.2	-2.1
Cc1ncn(-c2ccc(Nc3ncc(Br)c(-c4cnn(C)c4)n3)cc2)n1	-67.9	84.7*
O=C(/C=C/c1ccccc1)Nc1nc(CC(=O)NCc2ccc(F)cc2)cs1	x	57.3*
Cc1nc2ccc(-c3ccnc(Nc4cccc(C(=O)N5CCCC5)c4)n3)cc2c(=O)n1C	2.5	-10.1
CC(C)NC1CCC(Nc2cc(Nc3ccccc3C(N)=O)c(C(F)(F)F)cn2)CC1 (stereo unspecified)	11.9	29.5
COc1ccc(-c2nc(C)cc(Nc3ccc(N4CCOCC4)cc3)n2)cn1	26.8	0.7
Cc1ccc(-c2cnc(NCc3cnc(C)cn3)nc2)cc1	x	-15.2
NC(C(=O)N1CCC(OC(=O)Nc2ccncc2)CC1)c1ccc(Br)cc1 (stereo unspecified)	-12.1	-10.1
CC(C)N(CCNc1nc(Nc2nc3ccccc3n2C)nc2c1ncn2C1CCCCC1)C(C)C	7.3	-1.3
COc1cc2nc(Nc3ccncc3)nc(Nc3ccc(Oc4ccccc4)cc3)c2cc1OC	3.7	-28.1
SMILES	ASK1 primary	ULK1 inh
Cc1cc(N)n(-c2ncnc3c2cnn3-c2ccc(Cl)cc2)n1	x	11.1
Cc1ncn(-c2ccc(Nc3ncc(C)c(Nc4ccccc4C(N)=O)n3)cc2)n1	0.8	72.3*
COc1ccccc1NC(=O)C1=C(C)NC2=C(C(=O)CC(C)(C)C2)C1c1ccc(O)cc1 (stereo unspecified)	x	-15.5
Cc1ncn(-c2ccc(Nc3nccc(-c4ccc(N5CCCC(CO)C5)c(C#N)c4)n3)cc2)n1 (stereo unspecified)	-0.2	64.8*
Cc1cc(NCCOc2ccccc2)nc(Nc2cccnc2)n1	-7.1	-14.7
CNS(=O)(=O)c1ccccc1Nc1cc(Nc2ccc3c(c2)CCC(=O)N3)ncc1C(F)(F)F	-40.4	90.1*
Cc1nc2cc(-c3ccnc(Nc4cccc(C(=O)NC(C)C)c4)n3)ccc2c(=O)n1C1CC1	-2.0	9.2
NC(=O)c1cnccc1Nc1ccnc(Nc2ccc(N3CCOCC3)cc2)c1	7.5	44.1*
Cc1cnc(Nc2ccc(-n3ccnc3)cc2)nc1NCCO	-7.5	50.1*
CN1CCN(C(=O)c2ccc(-c3nc4ccc(C(=O)NCc5cccc(C(F)(F)F)c5)cc4s3)cc2)CC1	8.8	-31.4
Oc1ccc(CCNc2nc(Nc3ccccc3)nc3c2ncn3-c2ccccc2)cc1	15.7	-33.0
O=C(Nc1cncc(-c2ccncc2)c1)C1Cc2ccc3ccccc3c2O1 (stereo unspecified)	-17.9	-11.6
NC(CO)C(=O)NNCc1ccc(O)c(O)c1O (stereo unspecified)	x	64.9*
COc1cc(Nc2nc(Nc3cc(OC)c(OC)c(OC)c3)c3ncn(Cc4ccc(C(F)(F)F)cc4)c3n2)cc(OC)c1OC	18.8	-19.4
O=C(NCCN1CCOCC1)c1cccc(-n2ncc3c2CCC(NCc2ccccc2)C3)c1 (stereo unspecified)	-12.7	-5.0
Cc1cnc(Nc2ccccc2)nc1Nc1ccc(N2CCOCC2)cc1	28.1	29.5
c1ccc(CN2CCC(Nc3nc(Nc4cccnc4)nc4nc[nH]c34)CC2)cc1	21.0	16.4
CNC(=O)c1cc(F)c(F)cc1Nc1cc(Nc2ccc3c(c2)CC(=O)N3)ncc1C(F)(F)F	8.9	30.0
N[C@@H](Cc1cc(I)c(Oc2cc(I)c(O)c(I)c2)c(I)c1)C(=O)O	x	78.7*
c1ccc2[nH]ccc2c1	x	83.3*
FC(F)(F)c1ccc(Cn2cnc3c(Nc4ccc5c(c4)OCO5)nc(Nc4ccc(C(F)(F)F)cc4)nc32)cc1	13.1	-8.2
CNC(=O)c1ccccc1Nc1cc(Nc2ccc(C(=O)N(C)C)cc2C)ncc1C(F)(F)F	-26.9	78.4*
